This is a sample that favours compounds with a hit; in the whole collection about 2.4% have one here.
D2 antagonist: HTS Assay for Allosteric Antagonists of the Human D2 Dopamine Receptor: Primary Screen for Antagonists; 340,000 compounds, 2% hits; inhibition, % at 10 µM; AID 485344, 2010; HEK293 TREx D2 cells, calcium flux, dopamine EC80; D(2) dopamine receptor (Homo sapiens), P14416; in the data active = inhibition above about 30%; inactive = below that, where a call was filed; also: 0% is about no effect
Target sequence (P14416 whole entry, looked up): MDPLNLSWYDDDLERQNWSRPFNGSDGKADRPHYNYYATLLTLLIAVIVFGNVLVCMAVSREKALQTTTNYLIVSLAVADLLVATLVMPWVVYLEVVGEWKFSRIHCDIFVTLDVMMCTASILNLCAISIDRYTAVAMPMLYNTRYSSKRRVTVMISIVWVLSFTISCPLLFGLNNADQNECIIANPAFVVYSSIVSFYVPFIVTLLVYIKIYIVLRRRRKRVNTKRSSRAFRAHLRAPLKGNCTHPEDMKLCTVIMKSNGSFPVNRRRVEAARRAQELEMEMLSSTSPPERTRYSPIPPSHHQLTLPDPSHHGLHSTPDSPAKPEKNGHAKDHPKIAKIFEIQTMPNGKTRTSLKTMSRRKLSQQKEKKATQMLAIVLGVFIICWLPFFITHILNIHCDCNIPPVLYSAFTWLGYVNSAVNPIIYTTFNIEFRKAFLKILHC
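Measurement of antagonist activity uses fluorescent calcium dye in inducible HEK293 T-REx D2 cells: 10 s baseline, compound addition with 180 s read, EC80 dopamine addition with a further 180 s read.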
D2 ag-1: Beta-Arrestin HTS for Positive Allosteric Modulators of the Human D2 Dopamine Receptor: Agonists | D(2) dopamine receptor (Homo sapiens), P14416 | DiscoveRx PathHunter D2 beta-arrestin, luminescence, 90 min; 100% = 57 uM dopamine signal | activation, % (test concentration not listed) | 360,000 compounds, 0.084% hits; in the data active = activation above about 40%; inconclusive = between about 15% and that limit
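Agonist mode: compounds alone added to overnight-plated D2 PathHunter cells for 90 min at 37 C, with 57 uM final dopamine (EC100) defining full response. Beta-arrestin recruitment detected by chemiluminescent reagent, read after 1 h at ambient temperature.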
D2 PAM-1: HTS Assay for Positive Allosteric Modulators of the Human D2 Dopamine Receptor: Primary Screen for Potentiators; 340,000 compounds, 0.34% hits; HEK293 T-REx D2, calcium flux, EC20 dopamine potentiation; potentiation, % at 10 µM; D(2) dopamine receptor (Homo sapiens), P14416;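 active = potentiation over 3 SD above the plate norm, cut at about 30% in these data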; also: 0% is about no effect
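Primary screen. Calcium kinetics in induced HEK293 T-REx D2 cells: compound pre-addition 180 s, EC20 dopamine, 180 s more.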
D2 PAM-2: Beta-Arrestin HTS for Positive Allosteric Modulators of the Human D2 Dopamine Receptor: Potentiators; DiscoveRx D2 beta-arrestin cells, luminescence, 90 min; 100% = 57 uM dopamine signal; potentiation, % (no concentration beside the values); 360,000 compounds, 0.23% hits; D(2) dopamine receptor (Homo sapiens), P14416; AID 624464, 2012; in the data active = potentiation above about 50%; inconclusive = mostly about 30% to 49%
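D2 cells co-treated with compound plus 50 nM dopamine (EC20) for 90 min at 37 deg C to detect potentiation. Beta-arrestin recruitment was read as enzyme-fragment luminescence after 1 h at ambient temperature. Full response was set by 57 uM dopamine.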
D2 ag-2: HTS Assay for Allosteric Agonists of the Human D2 Dopamine Receptor: Primary Screen for Agonists. D(2) dopamine receptor (Homo sapiens), P14416. 340,000 compounds, 0.53% hits. HEK293 T-REx D2 cells, calcium flux agonist mode. activation, % at 2 µM. AID 485358, 2010;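 active = activation over 3 SD above normal in the single-dose calcium agonist read, cut at about 30% in these data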; also: 0% is about no effect
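HEK293 Trex D2 cells, tetracycline-induced, o/n 30 C 5% CO2; no-wash Ca dye, RT 30–90 min; 10-cycle baseline, 23 nl cpd added, kinetic Ca read 180 s; agonist hits = positive Ca response.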
* = called active by the depositor; ? = inconclusive; · = not tested or not shown; ! = a repeat was not active.

SMILES	D2 antagonist	D2 ag-1	D2 PAM-1	D2 PAM-2	D2 ag-2
CCC12CN3CC(C)(CN(C1)C3c1c(C)n(C)c3ccccc13)C2=O (stereo unspecified)	·	·	14	·	2
Cc1ccc(NC(=S)N2CCC(c3ccccc3)C2)c(Cl)c1 (stereo unspecified)	30*	-3	-3	-7	-1
CC(C)NCCOCCOc1ccc(Cl)cc1Br	67*	-3	-29	-36	0
COc1ccc(CCn2c(O)c(C3=c4ccccc4=NC3=O)sc2=S)cc1OC	11	6	7	28	0
CC(CN1c2ccccc2Sc2ccccc21)N(C)C (stereo unspecified)	54*	-6	-26	-17	1
CCCc1nnc2n1N=C(c1ccc(OC)c(OC)c1)CS2	13	0	89*	2	1
Cc1ccc(SCC(=O)OCC(=O)NCc2cccs2)cc1C	-3	-6	7	-4	0
COc1cc(/C=C2\SC(=S)N(C(C(=O)O)c3ccccc3)C2=O)ccc1O (stereo unspecified)	1	-10	0	-20	33*
CC(O)(CS(=O)(=O)c1ccc(Br)cc1)c1ccccc1 (stereo unspecified)	31*	7	-8	4	0
c1ccc(-c2ncnc3nc4n(c23)CCC4)cc1	34*	0	-2	-4	0
Cc1cc(C)n(C(=O)C(C)N2C(=O)c3ccccc3C2=O)n1 (stereo unspecified)	-7	-2	31*	-2	-1
Cc1cc(C)nc(NC(=O)c2ccccc2O)n1	-4	-8	16	-8	1
COc1ccccc1N1CCN(Cc2cc3c(cc2Br)OCCO3)CC1	104*	-18	-27	-18	-1
Cc1ccc(O)c(C(=O)c2cc(C#N)c3nc4ccccc4n3c2)c1	25	-4	1	-1	16
COc1c(C)cc(S(=O)(=O)NCCc2c(C)[nH]c3ccccc23)c(C)c1C	·	·	-3	·	1
COc1ccc(C(=O)NCCc2csc(-c3ccc(Cl)cc3)n2)c(OC)c1	·	·	10	·	1
COc1ccc(CNC(=O)COC(=O)CNC(=O)c2sc3ccccc3c2Cl)cc1OC	-23	2	7	2	0
O=C(/C=C/c1ccc(OC(F)F)cc1)OCC(=O)N1CCC(c2ccccc2)=N1	39*	-1	-4	3	3
O=[N+]([O-])c1cc(-c2nc3nc4ccccc4nc3n2CCc2ccccc2)cc([N+](=O)[O-])c1	67*	14	2	11	0
COc1ccc(NC(=O)CCCNC(=O)c2ccc(Cl)cc2)c(OC)c1	30*	0	-3	1	0
COc1ccc(NC(=O)CCCCC(=O)Nc2ccc(OC)cc2OC)c(OC)c1	·	-2	·	-2	·
O=C(CCN1CCOCC1)NNC(=O)c1ccc(Cl)c([N+](=O)[O-])c1	·	-3	·	-2	·
O=C(O)CCCC(=O)Nc1nc(-c2ccc(F)cc2)cs1	9	-1	34*	-9	-1
CN(C)S(=O)(=O)c1cccc(NC(=O)CNCC2CCCCC2)c1	55*	4	-24	-21	0
CS(=O)(=O)N1CCCC(C(=O)N2CCN(c3cccc(Cl)c3)CC2)C1 (stereo unspecified)	31*	4	6	2	1
SMILES	D2 antagonist	D2 ag-1	D2 PAM-1	D2 PAM-2	D2 ag-2
Cc1ccc(OCCCCN2CCc3ccccc3C2)cc1	73*	8	-12	-26	0
Cc1ccc(Cn2c(SCc3ccc(C(=O)N4CCCCC4)cc3)nc3ccncc32)cc1	·	·	5	·	1
Cc1ccc(Cl)cc1N1CCN(S(=O)(=O)c2c(C(=O)N3CCOCC3)c(C)n(C)c2C)CC1	38*	2	15	-13	0
Cc1cc(C)cc(-n2ccn(CC(=O)Nc3cc(C)ccc3C)c(=O)c2=O)c1	·	·	-1	·	1
COc1cccc(NC(=O)/C=C/c2ccccc2[N+](=O)[O-])c1	-5	0	-21	-28	-1
Cc1ccc(C2=CC(=O)C[C@H](c3ccc(Cl)cc3)C2)cc1	-2	-6	8	-14	1
CCc1ccc2[nH]c(=O)c(CN(Cc3ccc(F)cc3)C(c3nnnn3CCN3CCOCC3)C(C)C)cc2c1 (stereo unspecified)	-18	-4	31*	-19	-6
C#CCNC(=O)/C=C/c1ccc(C)cc1	40*	-2	4	-13	0
COc1ccc2oc(=O)c(C(=O)NCCc3c(C)[nH]c4c(Cl)cccc34)cc2c1	·	·	8	·	0
CCN(CC)C(=O)CN1CCN(c2ccccc2F)CC1	7	0	-7	-18	0
O=C(CC1C(=O)N(c2ccccc2)C(=O)N1CCC1=CCCCC1)Nc1ccc(F)cc1 (stereo unspecified)	·	·	-24	·	0
O/N=C1\CCCCc2ccccc21	33*	0	-2	-5	-1
Cc1ccc(C)c(Cn2c(=O)n(CCCCC(=O)NCc3ccccc3Cl)c(=O)c3ccccc32)c1	·	·	-7	·	·
Fc1ccc(N2CCN(Cc3c[nH]c4ccccc34)CC2)cc1	93*	·	-23	·	2
O=c1cc(-c2c(F)c(F)c(F)c(F)c2F)oc2c(F)c(F)c(F)c(F)c12	56*	·	-12	·	18
CCCCNC(=O)CSc1cc(=O)n(C)c2ccccc12	35*	-4	-3	-6	-1
CCCSc1nnc2n(C)c(=O)c3c4c(sc3n12)CCC4	40*	-6	13	11	4
Cn1c2ccccc2c2c(C(=O)NCCCN3CCCC3=O)cn(C3CCCCC3)c(=O)c21	10	-4	32*	-38	1

Compound activity deposited in PubChem BioAssay by National Center for Advancing Translational Sciences (NCATS).
